Screening results: PubChem BioAssay, Sanford-Burnham Center for Chemical Genomics
Hits are enriched below; roughly 4% of the tested compounds scored in any of these assays.
TROY NFkB inh = inhibitors of TROY-driven NF-kB signaling, primary screen, Q293 LMP1-TROYcd cells, NF-kB luciferase, uHTS. Q293 LMP1-TROYcd NF-kB luciferase reporter, 4 h. inhibition, % at 10 µM. hit rate 0.98% among 360,000. AID 1347056, 2019;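 active = compounds whose plate-normalised and pattern-corrected inhibition of the luciferase reporter signal at the single screening dose is 50% or more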
HIF-2a block = HIF-2a reporter inhibitors, primary screen, luminescence, 786-0 RCC cells. inhibition, % at 18.8 µM. 786-0 RCC cells HIF-2a reporter, luciferase luminescence, overnight. hit rate 0.72% among 360,000. AID 624352, 2012;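 active = inhibition of the luminescence signal of 40% or more relative to plate controls, in a single-dose primary screen at 18.75 µM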
KKLEB cytotox = cytotoxicity in KKLEB CF airway cells, primary screen, cytotoxicity control for CF NF-kB inhibitor project, cell-based, uHTS, fluorescence assay plates | KKLEB CF airway cells viability, ATPlite luminescence, overnight; active compounds read low; cells stimulated with P. aeruginosa culture filtrate | activity change (cytotoxicity), % at 5 µM | hit rate 0.36% among 360,000;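 active = corrected activity change at or below -50% at 5 µM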
Peg3 prom inh = Peg3 promoter-driven luciferase inhibitors, primary screen, cell-based, HeLa, luciferase luminescence | HeLa PEG-Prom luciferase reporter, overnight | inhibition, % at 20 µM | hit rate 1.7% among 360,000;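 active = inhibition of at least 50% at 20 µM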
CF NFkB inh = inhibitors of PAF-induced NF-kB signaling, primary screen, cell-based, GFP fluorescence, uHTS | KKLEB NF-kB-GFP reporter, GFP fluorescence overnight | inhibition, % at 5 µM | hit rate 0.86% among 360,000 | AID 588850, 2011;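 active = at least 50% inhibition at 5 µM, scaled per plate between neutral and stimulator controls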;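 note: PAF is a Pseudomonas aeruginosa culture filtrate used as stimulus; plate controls were PAF-stimulated DMSO wells for no effect and unstimulated DMSO wells for full effect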
TWEAK-Fn14 inh = inhibitors of TWEAK-Fn14 signaling, primary screen, luciferase reporter cells, uHTS. TWEAK-stimulated Fn14 reporter cells, luciferase luminescence, 8 h. inhibition, % at 10 µM. hit rate 2% among 360,000. AID 1159606, 2016; in the data active = inhibition above about 50%
* hit, by the source's call; / = no result shown.

SMILES	TROY NFkB inh	HIF-2a block	KKLEB cytotox	Peg3 prom inh	CF NFkB inh	TWEAK-Fn14 inh
CCc1cccc2c1Sc1ccccc1CC2N1CCNCC1 (configuration not stated)	-39.8	15.7	-7.3	111.3*	14.7	-15.6
C[C@H](CO)N1C[C@H](C)[C@@H](CN(C)C(=O)NC2CCCCC2)Oc2c(NS(=O)(=O)c3cn(C)cn3)cccc2C1=O	12.8	4.7	2.2	-2.1	-6.8	13.1
O=C(Nc1nccs1)c1ccc([N+](=O)[O-])cc1Cl	6.0	-121.5	0.3	-41.9	3.6	-23.4
COc1cccc(NC(=O)Nc2nnc(-c3ccccc3SCc3ccccc3)s2)c1	-2.3	-4.4	-15.3	4.2	6.3	-8.1
N=c1n(CCO)c2ccccc2n1CCOc1ccc(Cl)cc1Cl	-3.3	-0.8	-24.3	103.3*	14.1	-6.6
CN(c1ccc(OCC(=O)Nc2nc(-c3ccccc3)cs2)cc1)S(=O)(=O)c1ccc(F)cc1	18.1	-14.2	-7.1	-7.4	-18.6	55.2*
O=C(Nc1nc(-c2cccs2)c(C(=O)C(F)(F)F)s1)c1ccccc1	59.5*	-118.2	-1.8	-17.5	43.3	55.9*
O=C(NNCc1ccccc1)c1ccccc1	24.4	-65.8	5.3	-72.2	12.9	64.8*
CN(C)CCCNc1nc2sc3c(c2c(=O)n1CCc1ccccc1)CCCCC3	-32.0	-19.2	-7.1	113.2*	14.8	-16.7
O=C(CCl)Nc1c(C(=O)Nc2ccc3c(c2)OCCO3)oc2ccccc12	24.1	-52.3	-31.4	98.3*	19.8	35.1
N=C1/C(=C\c2ccc(-c3ccc(C(=O)O)cc3)o2)C(=O)N=C2SC=C(c3ccccc3)N12	4.5	-6.8	-4.7	-8.8	72.0*	40.3
Cc1ccc(-n2nc(C(=O)NN)c(C)c(C#N)c2=O)cc1Cl	46.4	30.4	1.9	-5.4	-14.3	71.3*
CCOP(=O)(OCC)C(Nc1ccccc1)c1cc(OC)ccc1OC (configuration not stated)	-11.3	9.7	1.4	13.8	-10.7	15.1
CCn1c(=NC(=O)CCS(=O)(=O)c2ccccc2)sc2cccc(OC)c21	40.9	-32.8	-8.9	-1.9	5.7	58.3*
CCOc1ccc(/C=C2/SC(=S)N(CCC(=O)Nc3ccc(C(=O)O)cc3)C2=O)cc1	-59.4	-80.3	7.9	-18.8	14.0	-72.1
CCCc1nn(C)c(C(=O)Nc2ccccc2)c1Cl	76.3*	-76.4	-1.9	-98.9	3.7	81.4*
O=C(CN1CCC(n2nnc3cc(F)ccc32)CC1)NC1CC1	1.8	13.0	-1.6	5.4	1.7	1.5
Cc1nn(C)c(C)c1C1Nc2ccccc2C(=O)N1O (configuration not stated)	-39.5	-3.4	1.0	12.4	-8.3	-9.3
CCOC(=O)Cc1c(Sc2ccccc2)c2cc(C)ccc2n1C	-9.7	25.4	1.5	25.9	-8.2	22.9
Cc1ccc(SCC(=O)Nc2cc([N+](=O)[O-])ccc2O)cc1	40.6	-175.5	21.1	-95.2	37.5	-18.9
Cc1nc2cc(Cl)c([N+](=O)[O-])cc2s1	-1.3	4.3	8.4	-9.9	4.0	-7.8
Cc1cc(C(=O)NCc2cccs2)n(-c2ccccc2)n1	-4.9	1.3	3.5	1.4	-9.2	-30.2
CCOc1ccc(N2C(=O)CC(Sc3nnnn3-c3ccccc3)C2=O)cc1 (configuration not stated)	-5.0	-1.0	0.8	95.9*	49.1	-5.1
CCN(CC)CCNC(=O)CSc1c2c(nc3cc(Cl)ccc13)CCCC2	14.8	12.7	-9.8	78.2*	15.1	7.3
O=C(CSCC(=O)c1ccc([N+](=O)[O-])cc1)c1ccc([N+](=O)[O-])cc1	-3.4	-20.7	1.0	8.5	-3.3	-11.3
